The values that follow come from PubChem BioAssay (NCI).

Compounds without any hit were thinned out: in the full panel of roughly 83,000, 20% have a hit.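 96-well plates, one dose, 48 hours. Percent growth reported; active if below 10.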 A number with no mark means an inactive call. Calls of active or inactive are those of the source.

Common to all, as to assay: NCI-60 one-dose screen, 48 h (100 = growth as untreated, 0 = no growth, -100 = all killed)
Common to all, as to settings: 10 µM unless noted

Assay [1] concerns HCT-15 colon.
Assay [2] concerns HT29 colon.
Assay [3] has as its system SNB-75 CNS.
The test system of assay [4] is SNB-19 CNS.
Assay [5] deals with U251 CNS.
In assay [6] the test system is PC-3 prostate.
For assay [7], the system named is SK-MEL-5 melanoma.
For assay [8], the system named is UACC-62 melanoma.
In assay [9] the test system is LOX IMVI melanoma.
Assay [10] concerns SK-MEL-28 melanoma.
Assay [11] deals with SK-MEL-2 melanoma.
The subject of assay [12] is EKVX NSCLC.
Assay [13] relates to SN12C renal.
Assay [14] concerns UO-31 renal.
The test system of assay [15] is TK-10 renal.
For assay [16], the system named is ACHN renal.
In assay [17] the test system is CAKI-1 renal.
The test system of assay [18] is CCRF-CEM leukemia.
The subject of assay [19] is MOLT-4 leukemia.

As to `Cc1cc2nc3c4ccc(Br)cc4n(CCN(C)C)c3nc2cc1C`, the growth in assay [1] is 1.66% (active); in assay [2] it was 5.01% (active); in assay [3], 16.7%; in [4], 23.5%; in assay [5], 15.1%; in assay [6] it was 12.8%. Also, the growth in assay [7] was 4.17% (active); in assay [8], 13.1%; in assay [9], -52.6% (active); in assay [10], 42.4%; in assay [11] it was 8.78% (active); in assay [12], 22.7%. The growth is 16.7% in assay [13]; -30.3% (active) in assay [14]; 22.2% in assay [15]; -7.69% (active) in assay [16]; 0.198% (active) in [17]; 12.7% in assay [18]. Further, the growth in assay [19] is 3.31% (active).
`COc1cccc(-c2nc3occn3c2-c2ccnc(NCCNS(=O)(=O)c3cccc4ccccc34)n2)c1`: the growth is 103% in [1]; 96.7% in assay [2]; 103% in assay [3]; 97.8% in assay [4]; 108% in assay [5]; 99.6% in [6]. Also, the growth in assay [7] was 98.8%; in assay [8] it was 93.7%; in assay [9] it was 102%; in assay [10] it was 115%; in assay [11], 107%; in assay [12], 114%. Besides, the growth in assay [13] is 103%; in assay [14] it was 85.7%; in [15], 123%; in assay [16], 99.6%; in [17] it was 86.6%; in [18], 123%. In addition, in assay [19], the growth was 97.4%.
For `C=C1C(=O)O[C@H]2[C@H]1CC/C(COC(=O)NCc1c[nH]c3ccc(Cl)cc13)=C\CC[C@@]1(C)O[C@@H]21`, the growth was -60.2% (active) in assay [1]; -78.8% (active) in assay [2]; -6.74% (active) in assay [3]; 32.3% in [4]; -3.11% (active) in assay [5]; 9.72% (active) in [6]. The growth is -17.6% (active) in assay [7]; -73.8% (active) in [8]; -76.3% (active) in [9]; -63% (active) in assay [10]; -6.51% (active) in [11]; -22.4% (active) in assay [12]. The growth is -60.1% (active) in assay [13]; -99.6% (active) in [14]; -53.9% (active) in assay [15]; -98% (active) in assay [16]; -96.4% (active) in assay [17]; -11.1% (active) in assay [18]. For the same compound, the growth in assay [19] was 3.46% (active).
With `C=C1C(=O)O[C@H]2[C@H]1CC/C(COC(=O)NCC(C)c1ccc(CC(C)C)cc1)=C\CC[C@@]1(C)O[C@@H]21` (stereo partly drawn), the growth in assay [1] was -59.2% (active); in [2] it was -60.6% (active); in assay [3], -5.57% (active); in assay [4], 36.9%; in assay [5], -22.3% (active); in assay [6] it was 0.0191% (active). For the same compound, the growth was 17.1% in [7]; -37.7% (active) in [8]; -83.8% (active) in assay [9]; -66.7% (active) in assay [10]; -45.2% (active) in assay [11]; -6.2% (active) in assay [12]. Besides, the growth in assay [13] is -57% (active); in assay [14] it was -100% (active); in [15] it was -36.1% (active); in [16], -100% (active); in assay [17], -23.9% (active); in [18], -24.2% (active). For the same compound, the growth in [19] was -8.4% (active).
With `CC(=O)Nc1ccc(-n2cnc3cc(-c4ccc(OCCN5CCCCC5)cc4)ccc32)cc1`, the growth is 43.6% in assay [1]; 2.12% (active) in assay [2]; 88.2% in [3]; 88% in [4]; 44% in assay [5]; 64.3% in [6]. Moreover, the growth in assay [7] is 79%; in assay [8] it was 120%; in assay [9], 86.8%; in assay [10] it was 107%; in assay [11] it was 119%; in [12] it was 97.9%. Also, the growth was 67.1% in assay [13]; 56.3% in [14]; 146% in [15]; 76.8% in assay [16]; 84.2% in assay [17]; 54.8% in assay [18]. Further, the growth in [19] was 73.1%.
As to `CCOC(=O)Nc1ccc(-c2ccc3c(c2)NC(=O)/C3=C\c2ccc[nH]2)cc1`, the growth in [1] is 84.6%; in assay [2] it was 105%; in [3], 89%; in assay [4], 99.3%; in assay [5] it was 87.9%; in assay [6], 101%. The growth in assay [7] is 99.2%; in [8] it was 101%; in assay [9], 97.2%; in [10] it was 111%; in [11], 114%; in assay [12] it was 30.8%. Moreover, the growth is 102% in assay [13]; 72.6% in [14]; 77% in assay [15]; 100% in [16]; 93.7% in assay [17]; 98.3% in assay [18]. Further, the growth in [19] was 98.8%.
Consider `CCOC(=O)Oc1c(OC)cc(C(=O)c2ccc(OC)c(O)c2OC)cc1OC`, for which the growth was 14.7% in assay [1]; 29.5% in assay [2]; 34.1% in assay [3]; 25.9% in assay [4]; 23.5% in [5]; 22.8% in assay [6]. For the same compound, the growth was 32% in assay [7]; 34.3% in [8]; 49.7% in [9]; 53.1% in [10]; 24.8% in [11]; 58.9% in assay [12]. Besides, the growth is 46% in assay [13]; 46.9% in assay [14]; 43% in [15]; 38.5% in assay [16]; 32% in assay [17]; 15.2% in assay [18]. In [19], the growth was 28.1%.
